Screening data (PubChem BioAssay)
VP16 counter: Gal4-VP16 reporter inhibition counter-screen; Drosophila S2 Gal4-VP16 UAS-luciferase, luminescence, 20 h; Potency, µM (titrated, usually from 53.6 µM), for inactives: top-dose activity, negative = inhibition, hits mostly inhibitors; actives 3.5% (n = 310,000); AID 2546;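 also: Gal4-VP16 expression switched on by copper sulfate through the metallothionein promoter; potency is read from the fitted curve at half-maximal effect; nearly all actives have a fitted effect of over 50% in size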
ELG1 repair inh: blocks ELG1-dependent DNA repair in HEK293T cells; HEK293T ELG1-luciferase reporter, luminescence, 16 h; DNA damage induced by 5-fluorouridine; actives 2.3% (n = 330,000); Potency, µM (doses to about 46.1 µM), for the others: top-dose activity change, negative = inhibition, actives largely listed as inhibitors; AID 504467; also: potency is read from the fitted curve at half-maximal effect; nearly all actives have a fitted effect of over 55% in size
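Cells (2,000 per well) received 5-fluorouridine plus test compound or DMSO and were incubated 16 hr at 37 °C, 5% CO2. Luciferase activity was read by luminescence 30 min after ONE-Glo addition; signal suppression marked inhibition of damage-induced ELG1 function.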
RORg inh: ROR gamma (mouse) transcription inhibition. Drosophila S2 Gal4-RORgamma UAS-luciferase reporter, 20 h. actives 5.4% (n = 310,000). Potency, µM (series often up to 53.6 µM), for inactives: at the highest dose activity change, negative = inhibition, most hits filed as inhibitors. P51450; also: potency is read from the fitted curve at half-maximal effect; nearly all actives have a fitted effect of over 60% in size
Target sequence (P51450 whole entry, looked up, the tested form may be a part): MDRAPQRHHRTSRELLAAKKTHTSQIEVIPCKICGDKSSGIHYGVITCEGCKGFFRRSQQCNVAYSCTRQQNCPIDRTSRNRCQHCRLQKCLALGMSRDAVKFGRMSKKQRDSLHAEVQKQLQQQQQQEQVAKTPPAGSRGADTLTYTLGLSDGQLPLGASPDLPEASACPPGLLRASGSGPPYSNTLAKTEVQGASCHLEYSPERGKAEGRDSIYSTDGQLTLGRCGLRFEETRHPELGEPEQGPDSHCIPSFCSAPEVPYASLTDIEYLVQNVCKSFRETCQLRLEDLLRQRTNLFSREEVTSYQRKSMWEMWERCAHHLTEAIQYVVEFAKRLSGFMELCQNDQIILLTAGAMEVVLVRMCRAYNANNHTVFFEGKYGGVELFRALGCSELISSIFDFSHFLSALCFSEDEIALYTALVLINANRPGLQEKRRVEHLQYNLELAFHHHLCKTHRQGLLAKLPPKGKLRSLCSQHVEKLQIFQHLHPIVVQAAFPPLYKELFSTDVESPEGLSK
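Drosophila S2 cells stably expressing Gal4-DBD/mouse RORγ fusion under metallothionein promoter plus UAS-luciferase; compound 1 h, then 700 uM CuSO4 induction for 20 h at ambient temperature; inhibition read as reduced luminescence.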
TDP1 cell CPT: DT40-hTDP1 cell growth loss with CPT | chicken DT40 Tdp1-/-;hTDP1 cells + 20 nM CPT, ATP luminescence, 48 h | Potency, µM (titrated, usually from 46.2 µM), for the others: at the highest dose activity change, negative = growth inhibition, most hits filed as inhibitors | actives 12% (n = 420,000) | AID 686979; also: potency is read from the fitted curve at half-maximal effect; nearly all actives have a fitted effect of over 55% in size
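Chicken DT40 Tdp1-/- cells stably complemented with human TDP1 were seeded at 400 cells/well in medium containing 20 nM camptothecin, exposed to pin-transferred compounds, and grown at 37 °C for at least 48 hr. Viability was read as ATP luminescence.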
IL1B secr inh: inflammasome signaling inhibition, IL-1 beta readout | AID 743279 | THP-1 LPS/ATP IL-1B secretion, AlphaLISA, 16 h; stronger effect = lower value | activity change, % at 57.5 µM | actives 4.7% (n = 360,000); in the data active = activity change below about -50%; inconclusive = mostly about -30% to -49%
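THP-1 cells pretreated 1 hr with compounds (up to 57.5 uM final), then stimulated with LPS (250 ng/mL final) plus ATP (1.25 mM final); secreted IL-1B measured by AlphaLISA after 16 hr, decreased signal indicating inhibition.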
TDP1 cell noCPT: qHTS for Inhibitors of human tyrosyl-DNA phosphodiesterase 1 (TDP1): qHTS in cells in absence of CPT; Potency, µM (top dose mostly 46.2 µM), for inactives: at the top dose activity change, negative = growth inhibition, most hits filed as inhibitors; DT40 Tdp1-/- hTDP1 cells, no CPT, ATP luminescence, 48 h; actives 15% (n = 420,000); also: potency is read from the fitted curve at half-maximal effect; nearly all actives have a fitted effect of over 55% in size
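Chicken DT40 Tdp1-/- cells complemented with human TDP1, screened without camptothecin (DMSO vehicle only), 400 cells/well. Compounds pin-transferred, cells incubated at 37 °C for at least 48 hr. Growth read as ATP-dependent luminescence (CellTiter-Glo, 30 min at RT).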
Numbers without * were called inactive; ? = inconclusive; . = no result given; [ ] = remark or other dose. Sampled rows, rich in hits. Any-hit rate of the full collection: about 21%. Unless noted, calls follow the shape of the dose curve; as a rule, active = well fitted curve in the direction sought with a large enough effect; inconclusive = small, poorly fitted or top-dose-only effect, or another doubt; inactive = no such curve, though single readings can be large; an effect the other way counts as inactive or inconclusive. % is scaled to controls: 0 for no effect and ±100 for the full control effect.

SMILES | VP16 counter | ELG1 repair inh | RORg inh | TDP1 cell CPT | IL1B secr inh | TDP1 cell noCPT
NC1(C#Cc2ccc3c(=O)c4ccccc4sc3c2)CCCCC1 | . | ? | . | 26µM* | -28 | ?
C/C=C/C=C/C(=O)Nc1cccc(C2=NOC3(C2)C[C@H](C(N)=O)N(C(=O)CC(c2ccccc2)c2ccccc2)C3)c1 (stereo partly specified) | 19% | -20% | ? | . | . | .
COc1ccc(-c2ccoc2)cc1[C@H]1[C@H]2C=CC[C@@H](C)[C@@H]2C(=O)N1Cc1ccccc1 | -8% | -27% | 44% | ? | -66* | ?
COc1ccc(Cl)cc1NC(=O)CSc1nc(-c2ccccc2)c2ccccc2n1 | . | . | . | 7.3µM* | . | 21µM*
CCNc1ncc2nc(-c3ccc(Cl)cc3)c(=O)n(-c3ccccc3)c2n1 | -7% | . | 2% | -4% | . | -7%
CNc1ccccc1C(C)(C)c1cc(-c2cc(C)cc(C)c2)no1 | 0% | -3% | -5% | ? | -9 | ?
COC(=O)CC1Oc2cc3oc4c(c3cc2O1)C(=O)CC(C)(C)C4 (stereo unspecified) | ? | . | 5µM* | . | . | .
CCC(C(=O)NCc1ccccc1)n1ncn2c(cc3occc32)c1=O (stereo unspecified) | . | . | . | -1% | . | -12%
COc1ccc(NC(=O)c2c(NCc3ccc(C)o3)sc3c2CCC(C)C3)c(OC)c1 (stereo unspecified) | . | . | . | 21µM* | . | ?
O=S1(=O)C=C(Sc2nc3cc(Cl)ccc3o2)c2ccccc21 | 2.5µM* | 21µM* | 5.6µM* | 0.58µM* | -119* | 0.46µM*
CC(=O)N[C@H]1CSSC[C@@H](C(=O)N2CCC[C@H]2C(=O)N2CCC[C@H]2C(=O)N[C@@H](CCCCN)C(=O)N[C@@H](CC(=O)O)C(N)=O)NC(=O)CNC(=O)[C@H](Cc2c[nH]c3ccccc23)NC(=O)[C@H](CCCNC(=N)N)NC(=O)[C@@H](Cc2ccc3ccccc3c2)NC(=O)[C@H](Cc2cnc[nH]2)NC(=O)[C@H](CCC(=O)O)NC1=O | -12% | . | 8% | . | . | .
O=C(CCCCCn1c(=O)[nH]c2ccccc2c1=O)NCc1ccccc1 | . | . | . | -21% | . | -28%
Cc1ccc(C(O)c2ncc(-c3cccc4ccccc34)[nH]2)cc1F (stereo unspecified) | . | . | . | ? | -14 | ?
COc1cccc(-c2cc(C(=O)Nc3cccnc3)no2)c1 | -3% | ? | 20% | 21µM* | 28 | 13µM*
O=C(Nc1ccccc1)N1CCN(Cc2ccc(Cl)cc2)CC1 | -19% | -28% | 46% | ? | -10 | ?
CCc1nc2c(OCc3cccc(OC)c3)cccn2c1N(C)C(=O)c1ccc(OC)cc1 | . | . | . | ? | -30 | 16µM*
O=C(CC1C[C@H](C(=O)N2CCOCC2)[C@@]2(CCC3CCCC3)c3[nH]c4ccccc4c3CCN2C1=O)NCc1ccco1 (stereo partly specified) | . | 19% | . | 21µM* | ? | ?
CCc1nnc(NS(=O)(=O)c2ccc(N=Cc3c(C)[nH]n(-c4ccc(C)c(C)c4)c3=O)cc2)s1 | -17% | ? | 24% | 2.1µM* | 10 | 8.2µM*
CCOc1cccc(-c2cnc3cccnn23)c1 | . | . | . | ? | -12 | 10µM*
NCCC[C@@H](CC(=O)N[C@@H]1CCNC[C@H]1C(=O)N[C@H](CC(=O)N[C@@H](CCC(=O)O)CC(=O)O)Cc1c[nH]c2ccccc12)NC(=O)C[C@H](Cc1ccccc1)NC(=O)[C@@H]1CNCC[C@H]1N | -7% | . | -20% | . | . | .
CC1=C/C(=N\OC(=O)/C=C/c2ccccc2)C(C)=CC1=O | 0% | 12% | -3% | 23µM* | -17 | ?
CCOc1ccc2c(c1)NC(c1cccs1)=NC(c1ccc(F)cc1)=N2 | . | . | . | 23µM* | . | ?
CCOC(=O)C1(C(C)C)Oc2ccccc2C(c2ccc(OC)cc2)=C1C(=O)OC (stereo unspecified) | -14% | . | 37% | . | . | .
O=C(CC[C@H]1O[C@@H](n2cnc3c(NC(=O)c4ccccc4)ncnc32)[C@H](O)[C@@H]1O)NCc1nc2ccccc2[nH]1 | . | . | . | -3% | 18 | 4%
CCOc1ccc(C(=O)NC(=S)Nc2ccccc2N2CCCCC2)cc1[N+](=O)[O-] | 0.5µM* | -2% | ? | 18µM* | 2 | ?
SMILES | VP16 counter | ELG1 repair inh | RORg inh | TDP1 cell CPT | IL1B secr inh | TDP1 cell noCPT
C#CCn1c(=NC(=O)c2ccc(S(=O)(=O)N3CCCc4ccccc43)cc2)sc2cc(S(N)(=O)=O)ccc21 | -7% | -10% | 27% | 13µM* | 16 | 15µM*
CCn1c(SCC(=O)Nc2cc(C)on2)nc2sc3c(c2c1=O)CCCC3 | ? | 3% | ? | ? | 29 | 6.5µM*
Cn1cc(S(=O)(=O)c2ccccc2)c(=O)c2cc(F)c(N3CCCCC3)cc21 | . | . | . | -25% | . | -24%
C=CCOC(=O)C(C#N)c1nc2ccccc2nc1N1CCN(c2ccccc2OCC)CC1 (stereo unspecified) | -6% | 15µM* | -16% | 1% | 16 | -5%
CC(=O)Nc1c(C)nn(-c2ccccc2)c1N1CCC(C(=O)Nc2ccccc2C(F)(F)F)CC1 | . | . | . | -17% | . | -20%
CCCn1c(C)nc2c(N(CCOC)CCOC)nc(C)nc21 | 17% | . | -25% | . | . | .
C=CCN(CC=C)S(=O)(=O)c1ccc(C(=O)Nc2nnc(CSC)o2)cc1 | 2.8µM* | 18µM* | 0.56µM* | ? | 35 | ?
CCc1ccc2nc3nc(C)cc(C)c3c(N)c2c1 | -27% | 2% | -23% | ? | -104* | 11µM*
CS(=O)(=O)c1ccc2nc(NC(=O)Nc3ccc(Cl)c(Cl)c3)sc2c1 | -4% | 13% | 6%[10 µM] | ? | 0 | 9.2µM*
O=C(/C=C/C(Cl)(Cl)Cl)Nc1ccc(Cl)cc1 | . | . | . | 4.6µM* | -104* | 5.2µM*
CCN(CC)C1CCN(C(=O)c2cnn(-c3nccc(-c4ccco4)n3)c2C(C)C)C1 (stereo unspecified) | . | . | . | -1%[9.04 µM] | . | 1%
Cc1ccc(NC(=O)c2ccc([N+](=O)[O-])cc2)cc1S(=O)(=O)N(C)C | -5% | 18µM* | 6% | -27% | -9 | -26%
O=C(Nc1ccccc1C(F)(F)F)NC1(C(=O)N2CCOCC2)CCCCC1 | . | . | . | ? | 49 | ?
CC(C)(C)c1ccc(C(=O)NC(=S)NNC(=O)c2cccs2)cc1 | 7.1µM* | ? | 4µM* | 23µM* | 0 | 13µM*
Cc1noc(NS(=O)(=O)c2ccc(NC(=O)c3cccc(S(=O)(=O)Nc4ccccc4F)c3)cc2)c1C | . | 11% | . | 15% | 11 | 8%
CCc1nnc(NC(=O)CSc2nc3cc(OC)ccc3cc2C)s1 | 4% | ? | ? | -28% | -7 | 8.2µM*
CCOc1ccc(C(=O)Nc2cc(-c3nc4ccccc4o3)ccc2C)cc1Cl | . | . | . | -12% | . | -6%
COC(=O)c1ccccc1NC(=O)CCCS(=O)(=O)c1nc(-c2ccccc2OC)cc(C(F)(F)F)n1 | . | . | . | 0% | . | -21%
C#Cc1cccc(Nc2ncnc3cc(OC)c(OC)cc23)c1 | . | . | . | ? | . | 23µM*
CCN(CC)CCNCc1cc(Cl)c(OCC(=O)Nc2ccccc2)c(OC)c1 | -4% | 6% | -32% | ? | -25 | 23µM*
